Laboratory results from the supplement of paper PMC10849652.
Of roughly 8,800 targets only a part is listed; those with a hit were picked by preference. About 0.5% of all pairs of compound and target were hits.

Columns and labels:
Test in all cases: log2 fold change, soluble protein after heating vs DMSO (PISA); higher = thermal stabilisation; K562 lysate, 10 uM; active = over 0.2 and 3.5 SD of the protein, either way, in both replicates (recomputed)
[1] = compound: C1=CC=C(C=C1)[C@H](COC2=CC3=C(C=C2)NC(=O)N3)NC(=O)C4=CC=CN(C4=O)CC5=CC(=C(C=C5)F)F
In short: (§1)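 Log-two fold change in thermal stability relative to solvent controls is reported from duplicates. For each sample, crude K562 extract from dounce-homogenised pellets in PBS pH 7.4 with 1 mM MgCl2, at 1 mg/mL protein, was treated with 10 μM compound for 30 min. Aliquots heated for 3 min across 48°C-58°C were pooled, brought to 0.5% NP-40 at 4°C and cleared at 21,000xg for 90 min. The supernatant was quantified by TMTpro 16plex LC-MS/MS with channel sums equalised.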

[2] = compound: CC1=C(SC2=C1C(=N[C@H](C3=NN=C(N32)C)CC(=O)N)C4=CC=C(C=C4)Cl)C
In short: as §1

[3] = compound: CC1=C2C(=CC=C1)N=C(N(C2=O)C3=CC=CC=C3C)CN4C=NC5=C(N=CN=C54)N
In short: as §1

[4] = compound: Cc1sc2c(c1C)C(c1ccc(Cl)cc1)=N[C@@H](CC(=O)OC(C)(C)C)c1nnc(C)n1-2
In short: as §1

[5] = compound: c1ccc([C@@H]2C[C@H]2NC2CCNCC2)cc1
In short: as §1

Sequence of UniProt Q99943 (Q99943 whole entry, looked up): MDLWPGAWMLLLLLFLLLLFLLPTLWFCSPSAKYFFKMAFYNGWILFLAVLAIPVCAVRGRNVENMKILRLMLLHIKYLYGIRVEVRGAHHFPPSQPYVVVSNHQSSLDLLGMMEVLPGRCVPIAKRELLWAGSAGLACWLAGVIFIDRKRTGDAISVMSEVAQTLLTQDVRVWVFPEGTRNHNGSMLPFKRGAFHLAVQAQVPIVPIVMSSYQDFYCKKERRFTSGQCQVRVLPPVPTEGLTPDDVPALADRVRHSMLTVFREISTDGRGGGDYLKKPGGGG
Sequence of UniProt Q6NXE6 (Q6NXE6 whole entry, looked up): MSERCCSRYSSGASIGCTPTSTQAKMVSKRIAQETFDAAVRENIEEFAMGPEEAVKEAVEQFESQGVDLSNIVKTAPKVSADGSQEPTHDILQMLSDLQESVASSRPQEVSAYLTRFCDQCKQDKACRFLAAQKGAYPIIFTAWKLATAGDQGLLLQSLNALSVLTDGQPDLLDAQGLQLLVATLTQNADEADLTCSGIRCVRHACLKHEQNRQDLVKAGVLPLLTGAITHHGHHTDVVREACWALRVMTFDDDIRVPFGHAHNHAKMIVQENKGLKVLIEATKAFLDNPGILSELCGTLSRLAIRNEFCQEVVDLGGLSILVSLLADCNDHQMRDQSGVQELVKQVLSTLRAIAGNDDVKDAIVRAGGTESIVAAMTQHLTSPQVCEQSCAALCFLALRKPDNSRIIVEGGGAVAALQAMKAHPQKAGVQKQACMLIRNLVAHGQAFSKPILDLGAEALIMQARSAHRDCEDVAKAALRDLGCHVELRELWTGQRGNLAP
Sequence of UniProt Q02252 (Q02252 whole entry, looked up): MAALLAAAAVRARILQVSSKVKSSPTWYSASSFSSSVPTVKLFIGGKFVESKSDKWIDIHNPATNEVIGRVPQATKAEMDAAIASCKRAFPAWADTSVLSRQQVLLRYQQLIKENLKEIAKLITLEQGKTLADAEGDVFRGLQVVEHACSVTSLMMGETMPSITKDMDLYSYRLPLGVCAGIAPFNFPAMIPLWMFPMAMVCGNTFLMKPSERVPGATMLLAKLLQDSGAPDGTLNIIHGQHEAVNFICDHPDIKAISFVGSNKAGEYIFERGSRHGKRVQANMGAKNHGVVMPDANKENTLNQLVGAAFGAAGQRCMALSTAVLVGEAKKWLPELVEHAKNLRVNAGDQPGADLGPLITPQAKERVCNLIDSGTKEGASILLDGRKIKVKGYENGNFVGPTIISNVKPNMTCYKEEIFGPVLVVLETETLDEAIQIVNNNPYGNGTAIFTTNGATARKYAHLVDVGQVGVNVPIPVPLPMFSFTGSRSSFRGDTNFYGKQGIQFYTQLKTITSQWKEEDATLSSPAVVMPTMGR
Sequence of UniProt Q12797 (Q12797 whole entry, looked up): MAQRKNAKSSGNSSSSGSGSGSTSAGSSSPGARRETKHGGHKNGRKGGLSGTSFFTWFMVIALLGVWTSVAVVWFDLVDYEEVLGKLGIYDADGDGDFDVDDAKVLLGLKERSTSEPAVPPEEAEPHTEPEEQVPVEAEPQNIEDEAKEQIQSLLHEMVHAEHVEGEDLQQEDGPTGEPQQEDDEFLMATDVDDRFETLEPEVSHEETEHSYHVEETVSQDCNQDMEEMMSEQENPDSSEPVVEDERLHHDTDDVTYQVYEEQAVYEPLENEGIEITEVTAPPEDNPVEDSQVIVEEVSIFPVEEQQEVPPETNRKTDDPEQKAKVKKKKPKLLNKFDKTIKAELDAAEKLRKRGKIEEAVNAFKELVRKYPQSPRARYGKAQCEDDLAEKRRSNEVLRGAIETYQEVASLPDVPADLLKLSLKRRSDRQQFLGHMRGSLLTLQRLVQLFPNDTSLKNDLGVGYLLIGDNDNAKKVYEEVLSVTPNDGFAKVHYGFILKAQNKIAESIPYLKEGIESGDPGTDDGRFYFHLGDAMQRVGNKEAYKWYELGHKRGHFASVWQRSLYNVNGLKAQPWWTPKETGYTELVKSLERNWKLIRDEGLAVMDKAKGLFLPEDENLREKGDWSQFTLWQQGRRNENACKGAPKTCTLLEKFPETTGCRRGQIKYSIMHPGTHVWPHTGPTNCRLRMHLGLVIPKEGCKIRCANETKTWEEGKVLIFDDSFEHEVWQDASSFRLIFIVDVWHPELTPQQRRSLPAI
Sequence of UniProt Q15067 (Q15067 whole entry, looked up): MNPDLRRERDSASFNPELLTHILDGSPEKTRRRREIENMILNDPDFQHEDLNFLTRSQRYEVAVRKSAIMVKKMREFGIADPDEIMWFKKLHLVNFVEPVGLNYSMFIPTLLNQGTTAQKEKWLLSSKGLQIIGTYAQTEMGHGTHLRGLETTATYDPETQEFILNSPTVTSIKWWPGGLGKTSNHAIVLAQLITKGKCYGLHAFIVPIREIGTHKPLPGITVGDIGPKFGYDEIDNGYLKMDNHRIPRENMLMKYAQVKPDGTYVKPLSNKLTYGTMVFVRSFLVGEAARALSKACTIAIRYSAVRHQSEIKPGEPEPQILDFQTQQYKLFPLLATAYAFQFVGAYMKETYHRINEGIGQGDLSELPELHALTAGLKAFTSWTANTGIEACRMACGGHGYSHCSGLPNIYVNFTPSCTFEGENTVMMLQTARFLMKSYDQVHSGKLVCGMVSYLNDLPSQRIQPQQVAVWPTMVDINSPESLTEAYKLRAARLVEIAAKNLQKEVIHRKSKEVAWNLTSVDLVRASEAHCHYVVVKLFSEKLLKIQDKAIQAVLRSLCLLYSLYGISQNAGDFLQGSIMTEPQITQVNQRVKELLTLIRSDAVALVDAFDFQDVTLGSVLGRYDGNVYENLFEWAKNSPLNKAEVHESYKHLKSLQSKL
Sequence of UniProt P04083 (P04083 whole entry, looked up): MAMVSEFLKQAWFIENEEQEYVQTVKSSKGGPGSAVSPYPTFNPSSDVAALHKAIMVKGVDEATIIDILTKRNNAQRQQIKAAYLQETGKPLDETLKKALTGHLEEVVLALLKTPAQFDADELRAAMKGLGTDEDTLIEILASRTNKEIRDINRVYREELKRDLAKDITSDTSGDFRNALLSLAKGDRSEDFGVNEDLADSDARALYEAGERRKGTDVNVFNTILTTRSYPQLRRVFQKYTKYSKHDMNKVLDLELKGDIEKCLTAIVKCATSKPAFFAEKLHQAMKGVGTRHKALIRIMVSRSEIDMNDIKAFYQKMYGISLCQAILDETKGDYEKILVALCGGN
Sequence of UniProt Q8N2K0 (Q8N2K0 whole entry, looked up): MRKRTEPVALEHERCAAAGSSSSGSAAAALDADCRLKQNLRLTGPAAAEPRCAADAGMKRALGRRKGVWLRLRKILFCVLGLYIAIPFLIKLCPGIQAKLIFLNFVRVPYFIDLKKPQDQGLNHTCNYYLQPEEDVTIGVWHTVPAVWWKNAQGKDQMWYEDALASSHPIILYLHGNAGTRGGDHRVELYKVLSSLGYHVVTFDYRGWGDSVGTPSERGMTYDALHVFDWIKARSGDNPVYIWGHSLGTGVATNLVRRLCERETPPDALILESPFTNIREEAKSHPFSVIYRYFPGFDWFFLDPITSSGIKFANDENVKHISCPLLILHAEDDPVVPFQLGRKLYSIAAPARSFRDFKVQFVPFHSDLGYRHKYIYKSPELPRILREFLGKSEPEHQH
Sequence of UniProt P31751 (P31751 whole entry, looked up): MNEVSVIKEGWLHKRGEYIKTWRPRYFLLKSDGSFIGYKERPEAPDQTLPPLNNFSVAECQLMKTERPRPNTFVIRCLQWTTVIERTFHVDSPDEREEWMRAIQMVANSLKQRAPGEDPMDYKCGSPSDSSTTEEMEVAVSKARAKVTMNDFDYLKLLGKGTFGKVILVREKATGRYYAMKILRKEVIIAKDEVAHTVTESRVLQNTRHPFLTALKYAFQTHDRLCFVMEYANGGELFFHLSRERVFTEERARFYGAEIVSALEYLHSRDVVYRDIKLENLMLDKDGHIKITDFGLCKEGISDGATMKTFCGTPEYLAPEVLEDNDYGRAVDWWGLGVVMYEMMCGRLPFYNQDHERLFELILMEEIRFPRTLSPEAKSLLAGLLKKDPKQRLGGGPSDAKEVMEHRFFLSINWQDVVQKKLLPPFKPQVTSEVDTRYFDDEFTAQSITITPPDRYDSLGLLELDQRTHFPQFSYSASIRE
Sequence of UniProt Q6P1M9 (Q6P1M9 whole entry, looked up): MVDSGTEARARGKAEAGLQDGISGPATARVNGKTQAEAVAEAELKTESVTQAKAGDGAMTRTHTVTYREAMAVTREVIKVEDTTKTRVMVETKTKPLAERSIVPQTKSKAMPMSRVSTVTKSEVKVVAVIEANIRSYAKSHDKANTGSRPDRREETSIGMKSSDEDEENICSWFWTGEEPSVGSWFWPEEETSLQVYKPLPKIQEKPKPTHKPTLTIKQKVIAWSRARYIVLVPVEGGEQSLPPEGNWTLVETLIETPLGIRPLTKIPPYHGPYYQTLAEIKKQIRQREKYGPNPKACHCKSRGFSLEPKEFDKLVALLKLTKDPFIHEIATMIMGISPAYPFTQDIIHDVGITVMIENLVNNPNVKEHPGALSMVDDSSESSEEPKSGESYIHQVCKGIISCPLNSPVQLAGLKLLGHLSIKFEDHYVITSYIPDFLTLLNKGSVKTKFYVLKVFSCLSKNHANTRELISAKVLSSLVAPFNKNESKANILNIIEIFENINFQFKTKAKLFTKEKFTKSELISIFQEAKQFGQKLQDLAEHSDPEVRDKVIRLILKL
Sequence of UniProt Q9BR61 (Q9BR61 whole entry, looked up): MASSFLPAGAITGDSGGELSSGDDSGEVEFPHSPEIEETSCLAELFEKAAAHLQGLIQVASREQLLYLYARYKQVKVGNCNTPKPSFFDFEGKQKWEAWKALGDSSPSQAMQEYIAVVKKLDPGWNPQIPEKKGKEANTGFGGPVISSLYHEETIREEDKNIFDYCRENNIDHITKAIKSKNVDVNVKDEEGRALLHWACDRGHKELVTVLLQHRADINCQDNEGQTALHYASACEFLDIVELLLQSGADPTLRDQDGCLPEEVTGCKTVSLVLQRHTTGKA

| Target | log2 fold change [1] | log2 fold change [2] | log2 fold change [3] | log2 fold change [4] | log2 fold change [5] |
| --- | --- | --- | --- | --- | --- |
| ARAF (UniProt P10398) | 0.012 (inactive) | -0.002 (inactive) | -0.078 (inactive) | 0 (inactive) | 0.002 (inactive) |
| ACIN1 (UniProt E7EQT4) | 0.04 (inactive) | 0.015 (inactive) | 0.037 (inactive) | 0.032 (inactive) | -0.118 (inactive) |
| ARMC6 (UniProt Q6NXE6) | -0.046 (inactive) | -0.012 (inactive) | -0.017 (inactive) | 0.003 (inactive) | 0.043 (inactive) |
| ABCC5 (UniProt O15440) | 0.087 (inactive) | -0.052 (inactive) | -0.108 (inactive) | -0.099 (inactive) | 0.115 (inactive) |
| ANLN (UniProt Q9NQW6) | 0.04 (inactive) | -0.014 (inactive) | 0.053 (inactive) | 0.015 (inactive) | 0.005 (inactive) |
| ACSL1 (UniProt P33121) | -0.136 (inactive) | 0.004 (inactive) | 0.014 (inactive) | 0.063 (inactive) | 0.021 (inactive) |
| ACBD6 (UniProt Q9BR61) | 0.014 (inactive) | 0.019 (inactive) | -0.009 (inactive) | -0.045 (inactive) | -0.022 (inactive) |
| ADRM1 (UniProt Q16186) | -0.005 (inactive) | 0.007 (inactive) | -0.001 (inactive) | -0.026 (inactive) | 0.016 (inactive) |
| ADD1 isoform 3 (UniProt P35611) | 0.03 (inactive) | 0.016 (inactive) | -0.01 (inactive) | -0.021 (inactive) | 0.015 (inactive) |
| ACADS (UniProt P16219) | -0.015 (inactive) | 0.069 (inactive) | 0.054 (inactive) | 0.013 (inactive) | 0.003 (inactive) |
| APOBEC3C (UniProt Q9NRW3) | -0.003 (inactive) | 0.032 (inactive) | 0.013 (inactive) | 0.014 (inactive) | -0.062 (inactive) |
| AGPAT1 (UniProt Q99943) | -0.04 (inactive) | 0.024 (inactive) | 0.089 (inactive) | -0.038 (inactive) | -0.134 (inactive) |
| ABHD11 (UniProt Q8NFV4) | 0.072 (inactive) | -0.031 (inactive) | 0.028 (inactive) | -0.021 (inactive) | -0.098 (inactive) |
| ALDH6A1 (UniProt Q02252) | 0.011 (inactive) | -0.111 (inactive) | 0 (inactive) | 0.02 (inactive) | -0.061 (inactive) |
| ASPH (UniProt Q12797) | 0.006 (inactive) | 0.028 (inactive) | 0 (inactive) | -0.045 (inactive) | 0.026 (inactive) |
| ACLY (UniProt P53396) | 0.011 (inactive) | 0.03 (inactive) | 0.004 (inactive) | 0.03 (inactive) | 0.023 (inactive) |
| ANXA5 (UniProt P08758) | 0.031 (inactive) | 0.016 (inactive) | 0.013 (inactive) | 0.033 (inactive) | 0.075 (inactive) |
| AFF1 isoform 2 (UniProt P51825) | -0.109 (inactive) | 0.133 (inactive) | -0.006 (inactive) | -0.087 (inactive) | -0.118 (inactive) |
| AK4 (UniProt P27144) | 0.025 (inactive) | -0.038 (inactive) | 0.059 (inactive) | 0.024 (inactive) | 0.026 (inactive) |
| ANAPC7 (UniProt Q9UJX3) | -0.008 (inactive) | -0.003 (inactive) | -0.002 (inactive) | 0.023 (inactive) | 0.048 (inactive) |
| ANXA1 (UniProt P04083) | -0.011 (inactive) | 0.005 (inactive) | -0.01 (inactive) | -0.019 (inactive) | -0.005 (inactive) |
| ARL13B (UniProt Q3SXY8) | 0.087 (inactive) | 0.03 (inactive) | 0.012 (inactive) | 0.019 (inactive) | 0.145 (inactive) |
| ADAR isoform 4 (UniProt P55265) | -0.188 (inactive) | 0.116 (inactive) | 0.035 (inactive) | 0.005 (inactive) | 0.032 (inactive) |
| AKT2 (UniProt P31751) | 0.011 (inactive) | 0.003 (inactive) | 0.031 (inactive) | 0.02 (inactive) | 0.028 (inactive) |
| ARMCX5 (UniProt Q6P1M9) | 0.021 (inactive) | -0.07 (inactive) | 0.057 (inactive) | 0.036 (inactive) | -0.03 (inactive) |
| APAF1 (UniProt O14727) | -0.013 (inactive) | 0.004 (inactive) | 0.022 (inactive) | 0.012 (inactive) | 0.02 (inactive) |
| ANKRD54 (UniProt Q6NXT1) | 0.011 (inactive) | -0.04 (inactive) | 0.038 (inactive) | -0.042 (inactive) | -0.024 (inactive) |

| Target | log2 fold change [1] | log2 fold change [2] | log2 fold change [3] | log2 fold change [4] | log2 fold change [5] |
| --- | --- | --- | --- | --- | --- |
| ABCD3 (UniProt P28288) | 0.178 (inactive) | -0.094 (inactive) | 0.016 (inactive) | 0.013 (inactive) | 0.01 (inactive) |
| ADAMTS5 (UniProt Q9UNA0) | 0.032 (inactive) | 0.115 (inactive) | 0 (inactive) | -0.136 (inactive) | -0.481 (active) |
| ANKRD10 (UniProt Q9NXR5) | -0.131 (inactive) | -0.027 (inactive) | 0.025 (inactive) | 0.06 (inactive) | -0.019 (inactive) |
| ANKRD30B (UniProt Q9BXX2) | -0.098 (inactive) | 0.112 (inactive) | 0.042 (inactive) | -0.125 (inactive) | -0.407 (inactive) |
| ABL1 isoform 2 (UniProt P00519) | -0.042 (inactive) | -0.065 (inactive) | 0.067 (inactive) | -0.017 (inactive) | 0.102 (inactive) |
| ABI1 isoform 9 (UniProt Q8IZP0) | -0.013 (inactive) | -0.008 (inactive) | -0.006 (inactive) | -0.004 (inactive) | -0.117 (inactive) |
| ARGLU1 (UniProt Q9NWB6) | 0.049 (inactive) | 0.009 (inactive) | 0.036 (inactive) | -0.026 (inactive) | 0.074 (inactive) |
| ABHD13 (UniProt Q7L211) | 0.043 (inactive) | -0.127 (inactive) | 0.153 (inactive) | -0.171 (inactive) | -0.246 (inactive) |
| ACACA isoform 4 (UniProt Q13085) | 0.001 (inactive) | 0.027 (inactive) | 0.019 (inactive) | 0.027 (inactive) | 0.085 (inactive) |
| ABHD12 isoform 2 (UniProt Q8N2K0) | 0.008 (inactive) | 0.042 (inactive) | 0.003 (inactive) | 0.031 (inactive) | 0.042 (inactive) |
| ABL2 (UniProt P42684) | -0.026 (inactive) | 0.016 (inactive) | 0 (inactive) | -0.14 (inactive) | -0.105 (inactive) |
| ASB6 (UniProt Q9NWX5) | 0.012 (inactive) | 0.125 (inactive) | 0.005 (inactive) | 0.016 (inactive) | 0.028 (inactive) |
| ACOX1 isoform 2 (UniProt Q15067) | 0.035 (inactive) | -0.002 (inactive) | -0.026 (inactive) | -0.018 (inactive) | -0.037 (inactive) |
| AP1G2 (UniProt O75843) | 0.082 (inactive) | -0.09 (inactive) | 0.016 (inactive) | 0.028 (inactive) | -0.099 (inactive) |
| AKAP8L (UniProt Q9ULX6) | 0.011 (inactive) | -0.005 (inactive) | -0.001 (inactive) | 0.018 (inactive) | -0.02 (inactive) |
| ACTBL2 (UniProt Q562R1) | 0.138 (inactive) | -0.194 (inactive) | -0.016 (inactive) | 0.106 (inactive) | 0.365 (inactive) |
| ARAP1 (UniProt Q96P48) | 0.022 (inactive) | -0.008 (inactive) | 0.048 (inactive) | 0.013 (inactive) | -0.015 (inactive) |
| ADAM17 (UniProt P78536) | -0.098 (inactive) | -0.251 (active) | 0.093 (inactive) | 0.002 (inactive) | -0.032 (inactive) |
| ABCF2 isoform 2 (UniProt Q9UG63) | -0.022 (inactive) | -0.011 (inactive) | 0.04 (inactive) | -0.019 (inactive) | 0.055 (inactive) |
| AIFM2 (UniProt Q9BRQ8) | 0.668 (active) | 0.008 (inactive) | 0.039 (inactive) | -0.007 (inactive) | -0.1 (inactive) |
| AGL (UniProt P35573) | 0.022 (inactive) | 0.028 (inactive) | 0.036 (inactive) | 0.035 (inactive) | 0.086 (inactive) |
| ARHGAP6 (UniProt O43182) | -0.026 (inactive) | -0.023 (inactive) | -0.012 (inactive) | 0.018 (inactive) | 0.02 (inactive) |
| AGO4 (UniProt Q9HCK5) | 0.014 (inactive) | 0.022 (inactive) | 0.001 (inactive) | -0.011 (inactive) | -0.07 (inactive) |
| ANP32E (UniProt Q9BTT0) | 0.043 (inactive) | -0.005 (inactive) | -0.053 (inactive) | -0.038 (inactive) | 0.026 (inactive) |
| AFF4 (UniProt Q9UHB7) | -0.362 (active) | -0.269 (inactive) | -0.081 (inactive) | -0.026 (inactive) | -0.052 (inactive) |
| ALKBH4 (UniProt Q9NXW9) | 0.011 (inactive) | 0.025 (inactive) | 0.032 (inactive) | 0.01 (inactive) | -0.017 (inactive) |
